Results filed as inconclusive are left out. A call without a number means that no potency is given here. Active and inactive are the calls of the source. Calls follow the shape of the full dose curve.
Assays:
[1] = Cytotoxicity counterscreen for inhibitors of SARS-CoV-2 cell entry (AID 1645845); also: nearly all actives have a fitted effect of over 50% in size
Procedure, shortened: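 Counterscreen run in the same HEK293-ACE2 line as the pseudotyped-particle entry assay, without particles. Viability after 48 h at 37 C was read as ATP luminescence, scaled between cell-containing and cell-free wells.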

[2] = Primary qHTS to identify inhibitors of SARS-CoV-2 cell entry (AID 1645846); settings: activity change, negative = inhibition: at 57.1 µM (top of the series) unless noted; also: nearly all actives have a fitted effect of over 45% in size
Procedure, shortened: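 Luminescence readout (Bright-Glo luciferase) 48 h after pseudoparticle addition. HEK293-ACE2 cells, 1500/well; compound pre-incubation 1 h; Normalized to spike PP and bald PP.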
Potency is read from the fitted curve at half-maximal effect.

Row | SMILES | Potency [1] | activity change, negative = inhibition [2] | Potency [2] | activity change, negative = cytotoxicity [1]
1 | CN(C)c1ccc(C2Nc3ccc4ccccc4c3C3=C2C(=O)CC(C)(C)C3)cc1Br (stereo unspecified) | inactive | -8.04% |  | 
2 | Nc1nc2c(ncn2CCC(CO)CO)c(=O)[nH]1 | inactive | -17.9% |  | 
3 | Cc1cn(-c2cc(NC(=O)c3ccc(C)c(Nc4nccc(-c5cccnc5)n4)c3)cc(C(F)(F)F)c2)cn1 | inactive | -29.3% |  | 
4 | CC[C@@H](C)[C@H](NC(=O)[C@H](CC1CCCCC1)NC(=O)c1ccno1)C(=O)N1CCC2(CCc3ccccc32)CC1 | inactive |  | inactive | 
5 | COc1cc(Nc2ncc(F)c(Nc3ccc4c(n3)NC(=O)C(C)(C)O4)n2)cc(OC)c1OC | inactive |  | inactive | 
6 | COc1cc2nc(-c3ccc(N4CCN(C)CC4)cc3)nc(NCCN3CCOCC3)c2cc1OC | inactive | -14.2% |  | 
7 | COc1ccccc1O | inactive |  | inactive | 
8 | COc1ccc2c3n(c(=NC(=O)c4cccnc4)nc2c1OC)CCN3 |  | -3.67% [at 5.25 µM] |  | 3.4% [at 5.25 µM] (inactive)
9 | CCN(c1ccccc1)c1cc(NC)[n+](C)c(C)n1 | inactive | 3.72% |  | 
10 | CCOc1cc(C(=O)Nc2ccc(Cl)c(-c3nc4ccccc4[nH]3)c2)cc(OCC)c1OCC | inactive |  | 25.1 µM (active) | 
11 | COc1ccc(-c2c(-c3ccc(O)cc3O)n[nH]c2C)cc1 | inactive | -56.7% |  | 
12 | COc1cc(Nc2ncc3c(n2)-c2ccc(Cl)cc2C(c2c(F)cccc2OC)=NC3)ccc1C(=O)O | inactive | -83% |  | 
13 | Nc1nc(-c2nn(Cc3ccccc3F)c3ncccc23)nc(N)c1N1CCOCC1 | inactive |  | inactive | 
14 | Cn1cncc1[C@@](N)(c1ccc(Cl)cc1)c1ccc2c(c1)c(-c1cccc(Cl)c1)cc(=O)n2C | inactive | -13% |  | 
15 | CNC(=O)c1ccc(N2C(=S)N(c3ccc(C#N)c(C(F)(F)F)c3)C(=O)C2(C)C)cc1F | inactive |  | 22.4 µM (active) | 
16 | Cc1cccc(-c2[nH]ncc2-c2ccc3ncccc3n2)n1 | inactive | -1.7% |  | 
17 | Cn1cc(-c2[nH]c3cc(NC(=O)[C@H](N)C4CCCCC4)cc4c3c2C=NNC4=O)cn1 | 15.8 µM (active) |  | 8.91 µM (active) | 
18 | O=C(O)CCC1CCC(c2cc(F)ccc2F)(S(=O)(=O)c2ccc(Cl)cc2)CC1 (stereo unspecified) | inactive | -2.05% |  | 
19 | CCCn1c(=O)c2[nH]c(C34CC5CC3C[C@@H](C5)C4)nc2n(CCC)c1=O | inactive | -12.4% |  | 

Row | SMILES | Potency [1] | activity change, negative = inhibition [2] | Potency [2] | activity change, negative = cytotoxicity [1]
20 | Cc1c(C)c2c(c(C)c1OC(=O)c1cccnc1)CC[C@@](C)(CCC[C@H](C)CCC[C@H](C)CCCC(C)C)O2 | inactive |  | inactive | 
21 | Cc1n[nH]c(C)c1Cc1sc2c(c1C(=O)N1C[C@H](O)CO1)c(=O)n(C)c(=O)n2CC(C)C | inactive | -55.4% |  | 
22 | CC(=O)OCC(=O)[C@@]1(O)[C@H](C)C[C@H]2[C@@H]3C=C(C)C4=Cc5c(cnn5-c5ccccc5)C[C@]4(C)[C@@H]3[C@@H](O)C[C@@]21C | inactive |  | inactive | 
23 | CC(=O)NC(C)c1ccc(Oc2ccc(OC(C)C)cc2)cc1 (stereo unspecified) | inactive | -26.1% [at 114 µM] |  | 
24 | N#C/C(=C1\SCC(c2ccccc2Cl)S1)n1ccnc1 (stereo unspecified) | inactive |  | inactive | 
25 | CC(=O)Oc1cccc(C)c1 | inactive | 0.724% |  | 
26 | CCCOC(=O)c1ccc(O)cc1 | inactive |  | inactive | 
27 | CC1(O)CC(c2nc(-c3ccc4ccc(-c5ccccc5)nc4c3)c3c(N)nccn23)C1 (stereo unspecified) | inactive | -23.9% |  | 
28 | Cc1nc(N)sc1-c1ccnc(Nc2ccc(N3CCOCC3)cc2)n1 | 3.16 µM (active) |  | 3.16 µM (active) | 
29 | O=C(Nc1ccccc1-c1cn2c(CN3CCNCC3)csc2n1)c1cnc2ccccc2n1 | 7.08 µM (active) |  | 7.94 µM (active) | 
30 | CN[C@@H](C)C(=O)N[C@H]1CCCC[C@H]2CC[C@@H](C(=O)N[C@@H](c3ccccc3)c3cn(CCCCc4ccc(CCCCn5cc([C@@H](NC(=O)[C@@H]6CC[C@@H]7CCCC[C@H](NC(=O)[C@H](C)NC)C(=O)N76)c6ccccc6)nn5)cc4)nn3)N2C1=O | inactive | -12% |  | 
31 | CC(C)(Sc1ccc(CCN(CCCCC2CCCCC2)C(=O)NC2CCCCC2)cc1)C(=O)O | inactive | 4.91% |  | 
32 | CC(C)c1ccc(Cn2ccc3c4c(N)nc(NC5CC5)nc4ccc32)cc1 | 2.51 µM (active) | -96.8% |  | 
33 | O=C(NCCCNc1nc(Nc2cccc(NC(=O)N3CCCC3)c2)ncc1I)c1cccs1 | inactive |  | inactive | 
34 | CC(C)CCCC(C)CCCC(C)CCCCC(C)CCCC(C)CCCC(C)C (stereo unspecified) | inactive | -16.5% |  | 
35 | CCNC(=O)c1noc(-c2cc(C(C)C)c(O)cc2O)c1-c1ccc(CN2CCOCC2)cc1 | inactive | -24.6% |  | 
36 | NC(CO)C(=O)NNCc1ccc(O)c(O)c1O (stereo unspecified) | inactive |  | inactive | 
37 | CC(C)c1onc(-c2c(Cl)cccc2Cl)c1COc1ccc(/C=C/c2cccc(C(=O)O)c2)c(Cl)c1 | inactive |  | inactive | 
38 | COc1ccccc1[C@H](c1cccc2ccccc12)[C@@](C)(C#N)C(=O)N1CCC(c2cccc(C(F)(F)F)c2)CC1 | inactive | -3.93% |  | 

Reference: PubChem BioAssay (NCATS)
